The structures appear in SMILES notation. Results filed as inconclusive are left out. The source made the active and inactive calls. Calls follow the shape of the dose curve; as a rule, active = well fitted activation curve with a large enough effect; inconclusive = small, poorly fitted or top-dose-only effect; inactive = flat fitted curve, though single readings scatter.

We go through 18 compounds from PubChem BioAssay (NCATS).

This assay in a line: Primary redox qHTS assay for identification of artifact compounds. (AID 1845223).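 Also: 0% = DMSO and 100% = reference compound.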 As to conditions: Amplex Red/HRP redox cycling with DTT, fluorescence; series mostly up to 53.8 µM; redox activity (% of DA3003): at the top concentration. The method, boiled down:
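Amplex Red (25 uM) and HRP (250 mU/mL) in HBSS, with compounds for 15 min, then 250 uM DTT for 30 min, room temperature, dark. Fluorescence 525/598 nm read; normalized to DMSO and 10 uM DA3003; Hill fit.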
As to `COC(=O)C1=CO[C@@H](O[C@@H]2O[C@H](CO)[C@@H](O)[C@H](O)[C@H]2O)[C@@H]2[C@@H](C)[C@@H](O)C(O)[C@H]12` (stereo partly drawn), the “redox activity (% of DA3003)” value was -17.7% [at 25.6 µM] (inactive).
Consider `CC(C)c1ccc2c(c1)CCC1[C@](C)(C(=O)O)CCC[C@]21C` (stereo partly drawn), for which the “redox activity (% of DA3003)” value was 14.9% (inactive).
With `CC(C)(CC(=O)N1CCCC1)NCC(=O)N1C[C@@H](F)C[C@H]1C#N` the figure was -3.49% (inactive); with `CC1(C)CCC2(C(=O)O)CCC3(C)C(=CCC4C5(C)CCC(O)C(C)(CO)C5C(O)CC43C)C2C1` (stereo not drawn), 9.28% [at 25.6 µM] (inactive).
To `N[C@@H](CCNCc1ccc(Cl)cc1)C(=O)N1CCCCC1` belongs -5.38% (inactive); to `O=C(OCC(O)CO[C@@H]1O[C@H](C(=O)O)[C@@H](O)[C@H](O)[C@H]1O)c1ccccc1` (stereo partly drawn), -14.5% (inactive).
`CC(=O)c1ccc(O[C@@H]2OC[C@@H](O)[C@H](O)[C@H]2O[C@]2(CO)O[C@H](CO)[C@@H](O)[C@@H]2O)c(O)c1`: the “redox activity (% of DA3003)” value is -16.6% [at 25.6 µM] (inactive).
With `O=C(Nc1ccccc1)Nc1ccc(-c2ccc(C(=O)C3CCCC3C(=O)O)cc2)cc1` (stereo not drawn) the figure was 19.4% (inactive); with `CC(C)(O)C1OC1C1=CC(=O)C2(C)OC2C1O` (stereo not drawn), -7.67% (inactive); with `COC(=O)C(Cc1ccccc1)NC(=O)c1ccccc1` (stereo not drawn), -8.53% (inactive).
With `COc1cc(CO)cc(OC)c1O[C@@H]1O[C@H](CO)[C@@H](O)[C@H](O)[C@H]1O` the figure was -10.3% (inactive); with `C[C@@H]1O[C@@H](O[C@@H]2[C@@H](O)[C@H](O[C@H]3[C@H](O[C@H]4CC[C@@]5(C)C(CC[C@]6(C)C5CC=C5[C@@H]7CC(C)(C)CC[C@]7(C(=O)O[C@@H]7O[C@H](CO)[C@@H](O)[C@H](O)[C@H]7O)CC[C@]56C)C4(C)C)O[C@H](C(=O)O)[C@@H](O)[C@@H]3O)OC[C@H]2O)[C@H](O)[C@H](O)[C@H]1O` (stereo partly drawn), -4.9% [at 11.5 µM] (inactive); with `COc1ccc([C@H]2OC[C@H]3[C@@H]2CO[C@@H]3c2ccc(O[C@@H]3O[C@H](CO)C(O)[C@H](O)[C@H]3O)c(OC)c2)cc1OC` (stereo partly drawn), -2.7% [at 25.6 µM] (inactive).
With `COCCCc1sc(-c2ccccc2)nc1C(=O)Nc1ccccc1-c1nc2cc(CN3CCCC3)cnc2s1` the figure was -1.04% [at 25.6 µM] (inactive).
On to `C=C[C@H]1[C@H](O[C@@H]2O[C@H](CO)[C@@H](O)[C@H](OC(=O)/C=C/c3ccc(O)c(OC)c3)[C@H]2O)OC=C2C(=O)OCC[C@]21O`, for which the “redox activity (% of DA3003)” value is -17.8% [at 25.6 µM] (inactive).
With `CN1C(=O)N(c2cc(Cl)cc(Cl)c2)C(=O)[C@@]1(C)Cc1ccc(Br)cc1`, the “redox activity (% of DA3003)” value was 1.95% (inactive).
Regarding `C[C@H](/C=C/[C@@]1(O)[C@H](C)CC(=O)CC1(C)C)O[C@@H]1O[C@H](CO[C@@H]2OC[C@@H](O)[C@H](O)[C@H]2O)[C@@H](O)[C@H](O)[C@H]1O`, the “redox activity (% of DA3003)” value is -2.11% [at 25.6 µM] (inactive).
With `COC(=O)C1=COC(O[C@@H]2O[C@H](CO)[C@@H](O)[C@H](O)[C@H]2O)[C@@H]2[C@@](C)(O)[C@@H](OC(=O)/C=C/c3ccccc3)C[C@]12O` (stereo partly drawn) the figure was -2.7% [at 25.6 µM] (inactive).
